# Data reported in PMC7862700, “An all-to-all approach to the identification of sequence-specific readers for epigenetic DNA modifications on cytosine”.
# How the values were obtained:
# Test in all cases: DAPPL (digital affinity profiling via proximity ligation, sequencing); 10 mM Tris-HCl pH 7.5, 50 mM NaCl, 1 mM DTT, 4% glycerol, room temperature, 30 min; GST-TFs on glutathione beads, 16-mer random dsDNA library, 0.1% formaldehyde crosslink after washing; high values mean tight binding
# Conditions in all cases: protein: recombinant; tags: N-terminal GST; dsDNA, one strand shown
# ERF = biological target: T1, ERF (Homo sapiens, UniProt P50548 1-548)
# T1 sequence: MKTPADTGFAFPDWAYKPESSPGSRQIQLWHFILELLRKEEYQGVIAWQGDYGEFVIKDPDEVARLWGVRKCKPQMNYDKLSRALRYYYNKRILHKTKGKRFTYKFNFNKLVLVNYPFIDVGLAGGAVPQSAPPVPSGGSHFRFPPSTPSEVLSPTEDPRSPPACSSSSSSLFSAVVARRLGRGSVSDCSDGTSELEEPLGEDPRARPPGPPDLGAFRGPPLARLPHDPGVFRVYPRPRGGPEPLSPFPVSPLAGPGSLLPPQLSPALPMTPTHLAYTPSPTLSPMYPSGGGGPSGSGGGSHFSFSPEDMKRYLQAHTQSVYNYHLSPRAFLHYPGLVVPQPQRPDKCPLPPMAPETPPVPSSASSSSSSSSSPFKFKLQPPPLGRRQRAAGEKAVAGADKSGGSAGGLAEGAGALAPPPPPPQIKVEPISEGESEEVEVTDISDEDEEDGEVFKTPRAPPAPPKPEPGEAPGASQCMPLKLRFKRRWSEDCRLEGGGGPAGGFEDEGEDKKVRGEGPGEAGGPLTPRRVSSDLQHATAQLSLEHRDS
# Summary of the method: (§1)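 Binding signal is defined as a hexamer's read frequency for one factor over its frequency for the tag-only sample. To obtain reads, GST-fused human transcription factors were expressed in yeast, captured on glutathione beads, barcoded with DNA and pooled with that sample. Pools met 200 nmole of a 16-mer random double-stranded DNA library in Tris/NaCl/DTT/glycerol buffer for 30 min at room temperature before washing, 0.1% formaldehyde crosslinking, proximity ligation (BsaI/T4 ligase, 1 h, 37 °C), PCR and Illumina NextSeq500 sequencing.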
# ETV3L = biological target: T2, ETV3L (Homo sapiens, UniProt Q6ZN32 1-361)
# T2 sequence: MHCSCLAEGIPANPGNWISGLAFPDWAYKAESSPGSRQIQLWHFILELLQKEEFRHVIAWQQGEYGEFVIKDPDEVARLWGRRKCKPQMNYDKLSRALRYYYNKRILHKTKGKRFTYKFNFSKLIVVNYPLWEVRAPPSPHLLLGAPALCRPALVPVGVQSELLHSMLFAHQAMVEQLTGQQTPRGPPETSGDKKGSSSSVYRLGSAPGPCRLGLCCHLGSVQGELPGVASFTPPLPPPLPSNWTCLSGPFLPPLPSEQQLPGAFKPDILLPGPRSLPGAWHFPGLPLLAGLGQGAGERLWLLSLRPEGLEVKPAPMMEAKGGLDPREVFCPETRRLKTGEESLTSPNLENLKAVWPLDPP
# Summary of the method: as §1
# ETS2 = biological target: T3, ETS2 (Homo sapiens, UniProt P15036 1-469)
# T3 sequence: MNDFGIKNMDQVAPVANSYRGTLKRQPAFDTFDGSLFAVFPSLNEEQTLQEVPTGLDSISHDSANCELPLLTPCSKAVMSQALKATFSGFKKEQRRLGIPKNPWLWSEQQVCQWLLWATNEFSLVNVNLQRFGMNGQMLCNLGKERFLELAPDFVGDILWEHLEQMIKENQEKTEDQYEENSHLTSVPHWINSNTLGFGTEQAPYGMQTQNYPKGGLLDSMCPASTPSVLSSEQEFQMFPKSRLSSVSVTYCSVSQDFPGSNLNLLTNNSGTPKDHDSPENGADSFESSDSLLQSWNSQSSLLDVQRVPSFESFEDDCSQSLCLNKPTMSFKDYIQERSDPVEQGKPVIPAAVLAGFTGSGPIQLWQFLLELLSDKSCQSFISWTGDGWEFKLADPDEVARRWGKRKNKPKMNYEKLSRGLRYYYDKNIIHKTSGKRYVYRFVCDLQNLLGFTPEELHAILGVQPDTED
# Summary of the method: as §1
# SPDEF = biological target: T4, SPDEF (Homo sapiens, UniProt O95238 1-335)
# T4 sequence: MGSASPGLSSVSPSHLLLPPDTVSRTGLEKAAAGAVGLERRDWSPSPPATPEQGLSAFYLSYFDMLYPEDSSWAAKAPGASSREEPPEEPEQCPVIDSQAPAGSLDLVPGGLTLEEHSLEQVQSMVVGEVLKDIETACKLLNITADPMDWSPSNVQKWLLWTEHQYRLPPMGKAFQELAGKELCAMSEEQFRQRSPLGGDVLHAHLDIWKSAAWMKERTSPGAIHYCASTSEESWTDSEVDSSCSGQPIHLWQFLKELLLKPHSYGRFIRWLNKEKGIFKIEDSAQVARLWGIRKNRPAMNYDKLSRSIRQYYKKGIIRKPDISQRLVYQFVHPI
# Summary of the method: as §1
# ETV7 = biological target: T5, ETV7 (Homo sapiens, UniProt Q9Y603 1-341)
# T5 sequence: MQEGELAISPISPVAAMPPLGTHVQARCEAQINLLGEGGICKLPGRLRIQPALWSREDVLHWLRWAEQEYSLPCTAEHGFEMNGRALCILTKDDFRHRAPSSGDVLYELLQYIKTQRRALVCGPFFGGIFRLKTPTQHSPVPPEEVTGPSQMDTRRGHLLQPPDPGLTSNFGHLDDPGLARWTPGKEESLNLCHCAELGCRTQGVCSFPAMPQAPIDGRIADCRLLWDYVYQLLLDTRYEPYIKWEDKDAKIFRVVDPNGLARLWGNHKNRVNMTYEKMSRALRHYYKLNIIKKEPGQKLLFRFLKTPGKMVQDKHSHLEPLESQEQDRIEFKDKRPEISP
# Summary of the method: as §1
# ELF5 = biological target: T6, ELF5 (Homo sapiens, UniProt Q9UKW6-2 1-255)
# T6 sequence: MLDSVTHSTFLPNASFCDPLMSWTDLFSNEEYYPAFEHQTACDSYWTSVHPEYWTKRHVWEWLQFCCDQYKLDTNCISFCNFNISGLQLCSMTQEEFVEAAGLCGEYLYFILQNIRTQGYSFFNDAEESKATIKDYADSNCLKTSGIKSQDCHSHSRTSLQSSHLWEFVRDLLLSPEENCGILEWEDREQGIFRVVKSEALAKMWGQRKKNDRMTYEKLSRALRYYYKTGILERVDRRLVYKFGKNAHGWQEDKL
# Summary of the method: as §1
# ETV3 = biological target: T7, ETV3 (Homo sapiens, UniProt P41162-2 1-143)
# T7 sequence: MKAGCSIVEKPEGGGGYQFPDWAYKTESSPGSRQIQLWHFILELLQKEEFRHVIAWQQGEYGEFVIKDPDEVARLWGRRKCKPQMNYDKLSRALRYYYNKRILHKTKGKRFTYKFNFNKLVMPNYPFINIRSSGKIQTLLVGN
# Summary of the method: as §1
# ETV6 = ETV6 (Homo sapiens, UniProt P41212 1-452)
# Sequence of ETV6 (P41212 whole entry): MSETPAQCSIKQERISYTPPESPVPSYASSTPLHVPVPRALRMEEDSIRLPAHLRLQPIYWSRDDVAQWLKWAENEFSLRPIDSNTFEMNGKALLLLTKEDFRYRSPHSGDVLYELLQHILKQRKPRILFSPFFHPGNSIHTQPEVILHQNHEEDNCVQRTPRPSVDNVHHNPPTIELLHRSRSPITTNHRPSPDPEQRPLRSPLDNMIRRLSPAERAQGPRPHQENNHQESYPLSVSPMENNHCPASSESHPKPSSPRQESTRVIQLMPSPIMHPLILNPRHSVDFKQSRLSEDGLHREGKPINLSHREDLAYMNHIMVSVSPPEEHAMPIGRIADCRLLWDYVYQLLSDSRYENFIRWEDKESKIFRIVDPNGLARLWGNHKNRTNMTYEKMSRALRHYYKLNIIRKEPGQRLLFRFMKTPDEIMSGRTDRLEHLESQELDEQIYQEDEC
# Summary of the method: as §1
sequence,measurement,setting,value
TACAGA,binding signal,ERF,"1.13 fold enrichment (6-mer frequency, TF over GST control)"
same,binding signal,ETV3L,"1.04 fold enrichment (6-mer frequency, TF over GST control)"
same,binding signal,ETS2,"1.14 fold enrichment (6-mer frequency, TF over GST control)"
same,binding signal,SPDEF,"1.16 fold enrichment (6-mer frequency, TF over GST control)"
same,binding signal,ETV7,"1.18 fold enrichment (6-mer frequency, TF over GST control)"
same,binding signal,ELF5,"1.11 fold enrichment (6-mer frequency, TF over GST control)"
same,binding signal,ETV3,"1.1 fold enrichment (6-mer frequency, TF over GST control)"
same,binding signal,ETV6,"1.1 fold enrichment (6-mer frequency, TF over GST control)"
TGACTT,binding signal,ERF,"1.45 fold enrichment (6-mer frequency, TF over GST control)"
same,binding signal,ETV3L,"1.4 fold enrichment (6-mer frequency, TF over GST control)"
same,binding signal,ETS2,"1.53 fold enrichment (6-mer frequency, TF over GST control)"
same,binding signal,SPDEF,"1.24 fold enrichment (6-mer frequency, TF over GST control)"
same,binding signal,ETV7,"1.48 fold enrichment (6-mer frequency, TF over GST control)"
same,binding signal,ELF5,"1.56 fold enrichment (6-mer frequency, TF over GST control)"
same,binding signal,ETV3,"1.46 fold enrichment (6-mer frequency, TF over GST control)"
same,binding signal,ETV6,"1.39 fold enrichment (6-mer frequency, TF over GST control)"
CTCTCT,binding signal,ERF,"1.63 fold enrichment (6-mer frequency, TF over GST control)"
same,binding signal,ETV3L,"1.6 fold enrichment (6-mer frequency, TF over GST control)"
same,binding signal,ETS2,"1.43 fold enrichment (6-mer frequency, TF over GST control)"
same,binding signal,SPDEF,"1.59 fold enrichment (6-mer frequency, TF over GST control)"
same,binding signal,ETV7,"1.56 fold enrichment (6-mer frequency, TF over GST control)"
same,binding signal,ELF5,"1.41 fold enrichment (6-mer frequency, TF over GST control)"
same,binding signal,ETV3,"1.68 fold enrichment (6-mer frequency, TF over GST control)"
same,binding signal,ETV6,"1.59 fold enrichment (6-mer frequency, TF over GST control)"
CTTCGT,binding signal,ERF,"1.4 fold enrichment (6-mer frequency, TF over GST control)"
same,binding signal,ETV3L,"1.32 fold enrichment (6-mer frequency, TF over GST control)"
same,binding signal,ETS2,"1.34 fold enrichment (6-mer frequency, TF over GST control)"
same,binding signal,SPDEF,"1.25 fold enrichment (6-mer frequency, TF over GST control)"
same,binding signal,ETV7,"1.4 fold enrichment (6-mer frequency, TF over GST control)"
same,binding signal,ELF5,"1.3 fold enrichment (6-mer frequency, TF over GST control)"
same,binding signal,ETV3,"1.31 fold enrichment (6-mer frequency, TF over GST control)"
same,binding signal,ETV6,"1.31 fold enrichment (6-mer frequency, TF over GST control)"
AGCTCT,binding signal,ERF,"1.16 fold enrichment (6-mer frequency, TF over GST control)"
same,binding signal,ETV3L,"1.34 fold enrichment (6-mer frequency, TF over GST control)"
same,binding signal,ETS2,"1.16 fold enrichment (6-mer frequency, TF over GST control)"
same,binding signal,SPDEF,"1.03 fold enrichment (6-mer frequency, TF over GST control)"
same,binding signal,ETV7,"1.17 fold enrichment (6-mer frequency, TF over GST control)"
same,binding signal,ELF5,"1.12 fold enrichment (6-mer frequency, TF over GST control)"
same,binding signal,ETV3,"1.21 fold enrichment (6-mer frequency, TF over GST control)"
same,binding signal,ETV6,"1.17 fold enrichment (6-mer frequency, TF over GST control)"
